# hgDAF-12 ag = activates the H. glycines DAF-12 receptor ligand-binding domain; activation, % at 6.8 µM; HEK293 GAL4-hgDAF12 UAS-luciferase reporter, agonist luminescence; normalized to butyrate control; AID 687014; hit rate 1.8% among 370,000;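 active = activation above a cutoff set at the mean of all screened compounds plus 3 SD, cut at about 10% in these data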
# DAX1 inh-1 = NR0B1 (DAX1) inhibition. hit rate 0.99% among 340,000. inhibition, % at 6.75 µM. HEK293 Gal4-DAX1 luciferase reporter, luminescence. AID 504766. P51843;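 active = inhibition above the mean over all tested compounds plus 3 SD, cut at about 4.2% in these data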;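 note: inhibition shows as a rise in luminescence from relieved DAX1 repression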
# Target sequence (P51843 207-470 limits assumed): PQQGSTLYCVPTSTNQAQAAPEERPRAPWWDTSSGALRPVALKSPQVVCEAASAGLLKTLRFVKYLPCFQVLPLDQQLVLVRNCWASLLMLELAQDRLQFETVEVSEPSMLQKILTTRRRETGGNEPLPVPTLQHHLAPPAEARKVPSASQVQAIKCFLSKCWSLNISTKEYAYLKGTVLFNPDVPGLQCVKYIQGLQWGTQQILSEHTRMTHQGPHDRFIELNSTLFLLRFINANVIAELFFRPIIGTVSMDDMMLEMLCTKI
# ssDAF12 agonist = S. stercoralis DAF-12 activation, primary screen; hit rate 1% among 370,000; activation, % at 6.8 µM; HEK293 ssDAF-12/GRIP1 lit1-tk-luc reporter, luminescence; % of 3 µM dafachronic acid response;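 active = activation above the mean over all tested compounds plus 3 SD, cut at about 0.9% in these data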
# hcDAF12 agonist = H. contortus DAF-12 activation, primary screen; HEK293 hcDAF-12 lit1-tk-luc reporter, luminescence; 0% DMSO, 100% Δ7-dafachronic acid; activation, % at 6.8 µM; hit rate 1.4% among 370,000;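 active = activation above the mean of all tested compounds plus 3 SD, cut at about 5.5% in these data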
# DAX1 inh-2 = blocks DAX1 repression of SF-1 activated StAR promoter; HEK293T StAR-luciferase reporter, SF-1/DAX-1 repression relief; inhibition, % at 6.8 µM; hit rate 1.1% among 370,000; AID 652010;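 active = inhibition above the mean over all tested compounds plus 3 SD, cut at about 3.6% in these data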;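 note: higher inhibition means more luminescence from relief of DAX-1 repression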
# A number is an active result; 0 = inactive; - = not tested or not shown. Most compounds without a hit are left out; they make up all but 4.1% or so of the library.
SMILES,hgDAF-12 ag,DAX1 inh-1,ssDAF12 agonist,hcDAF12 agonist,DAX1 inh-2
COC(=O)CCC(=O)c1oc2ccc(Br)cc2c1N,11,0,0,0,0
Cc1ccccc1NC(=O)C[C@H]1CC[C@H]2[C@@H](COc3ccc(NC(=O)Nc4ccccc4)cc3C(=O)N2C)O1,0,-,0,0,0
COCCCNc1nc2c(-c3ccc(Cl)cc3)nnn2c2ccccc12,0,0,0,0,0
Clc1ccc(OCCn2ccnc2)c(Cl)c1,0,8.9,0,0,0
CCOC(=O)NN1C(=O)c2ccccc2NC1(C)C,0,0,0,0,0
COc1ccc2c(c1)CCC1C2=NN(/C(C)=C\C(C)=O)C1c1ccc(F)cc1 (stereo not given),0,0,0,6.0,0
CC(C)(C)c1ccc(-c2nc(-c3ccncc3)no2)cc1,0,0,0,0,3.7
CC(=O)N1CSCC1C(=O)NNS(=O)(=O)c1ccccc1 (stereo not given),0,-,0,0,0
COc1cc(C=O)ccc1OCCCOc1ccccc1[N+](=O)[O-],0,0,1.0,0,0
CCOC(=O)c1ccc2nc(C)c(C)nc2c1,0,0,0,5.6,0
Cc1ccc2nc(=O)c(NNc3ccccc3)cnc2c1,0,0,1.0,0,0
OC(c1ccccc1)(c1ccccc1)C1CCN(CCCNc2ccc(C(F)(F)F)cc2)CC1,0,-,0,0,0
O=C(Nc1ccc(S(=O)(=O)Nc2nccs2)cc1)C1=NN(c2ccccc2)C(=O)CC1,0,0,1.2,0,0
Cc1ccc(NC(=S)Nc2cccc3ccccc23)cc1,0,0,1.0,0,0
CCOc1ncccc1C(=O)Nc1ccc(Cl)cc1,0,0,0,0,0
Cc1cc(-c2n[nH]c(=S)n2N=Cc2ccc(O)cc2)n[nH]1,0,-,0,0,0
O=C(CSc1nnc(-c2cccs2)o1)Nc1cc(Cl)cc(Cl)c1,0,-,0,0,0
Cc1cc(C)cc(NC(=O)C2(C(=O)C3CC3)CC(c3ccccc3C(F)(F)F)=NO2)c1 (stereo not given),0,-,0,0,0
O=C1C2C3C=CC(C4CC34)C2C(=O)N1/N=C/c1c[nH]c2ccccc12 (stereo not given),10.5,0,2.2,6.0,0
COc1cccc(Cn2cc(COC(=O)N3CCOCC3)nn2)c1,0,-,0,0,0
COc1cccc(C#Cc2c(CO)[nH]c3ccccc23)c1,0,0,0,6.2,0
CCCOc1ccc(C(=O)Nc2ccccc2[N+](=O)[O-])cc1,13,0,0,0,0
Cc1nc2ccc(NC(=O)c3ccco3)cc2s1,12.1,0,0,0,0
Cc1ccc(C(=O)NNC(=O)C2CSC3(C)CCC(=O)N23)cc1 (stereo not given),0,0,0,0,0
Cc1ccc2nc(SCC(=O)N3CCN(C(=O)c4ccco4)CC3)[nH]c2c1,0,0,0,0,0
SMILES,hgDAF-12 ag,DAX1 inh-1,ssDAF12 agonist,hcDAF12 agonist,DAX1 inh-2
CCN1CCN(C(=O)C2=CC(c3ccc(C)cc3)=NS(=O)(=O)N2C)CC1,0,4.5,0,0,0
Cc1cc(NCCCN2CCOCC2)n2nc(C)c(-c3ccccc3)c2n1,0,0,0,0,0
O=C(Nc1c(C(=O)Nc2cccc(F)c2)oc2ccccc12)c1ccc2c(c1)OCO2,0,0,0,0,0
NC(=O)c1ccc(N=C2C(=O)Nc3ccc([N+](=O)[O-])cc32)cc1,0,5.3,0,0,0
O=S(=O)(NCc1ccccc1)c1cc(Br)ccc1Br,0,-,0,0,0
O=C(CSCc1ccc(Br)cc1)N=Nc1c(O)[nH]c2ccccc12,0,0,0,0,0
CC(=O)Nc1ccc(S(=O)(=O)C(C#N)c2nc3ccccc3nc2NCCCO)cc1 (stereo not given),0,5.3,0,0,0
Cc1cccc(N2CCN(CC(O)COc3ccccc3)CC2)c1 (stereo not given),0,4.8,0,0,0
COC(=O)[C@]12C[C@H](CC(=O)NCc3ccc(OC)c(OC)c3)C(=O)N(Cc3ccc(Cl)cc3Cl)C1=C[C@H](C1CCCC1)O[C@@H]2C,0,-,0,0,0
CCOc1ccc(-n2c(SCC(=O)Nc3ccc(Oc4ccccc4)cc3)nnc2-c2ccncc2)cc1,0,-,0,0,0
Cc1ccc(-c2nc(C3CCCN(S(=O)(=O)c4ccc(C)c(C)c4)C3)no2)cc1 (stereo not given),0,-,1.0,0,0
Cc1ccccc1CN1CCCCC(NC(=O)c2cccc([N+](=O)[O-])c2)C1=O (stereo not given),0,-,0,0,0
CCOP(=O)(OCC)C(NC(=O)c1ccc(OC)cc1)c1ccccc1 (stereo not given),0,4.3,0,0,0
Clc1ccc(OCCn2ccnc2)c(Br)c1,0,0,0,0,0
